MEKK2wt PB1 HTS = raises or lowers MEK5 binding to wildtype human MEKK2 PB1 domain | binding response (% of control), % at 10 µM | AID 1531 | 290,000 tested, 1.1% active | bead flow cytometry, Alexa488-MEK5 binding to MEKK2 WT; actives lie on both sides; in the data active means binding response below about 67% or above about 130%
UBC13 inh = blocks human UBC13 polyubiquitin chain formation; inhibition, % at 20 µM; TR-FRET; 330,000 tested, 0.47% active; P61088; in the data active means inhibition above about 45%, passing the limit was not always enough
Target sequence (P61088 whole entry, looked up): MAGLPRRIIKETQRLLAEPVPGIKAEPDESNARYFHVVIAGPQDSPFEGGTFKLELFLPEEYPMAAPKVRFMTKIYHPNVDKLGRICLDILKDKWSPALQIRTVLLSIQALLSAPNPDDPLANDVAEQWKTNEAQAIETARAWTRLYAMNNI
MEKK3 PB1 HTS = raises or lowers MEK5 binding to the human MEKK3 PB1 domain. 290,000 tested, 1.4% active. bead-based flow cytometry, Alexa488-MEK5 binding to MEKK3; actives lie on both sides; 0 = blocked by unlabeled MEK5, 100 = vehicle. binding response (% of control), % at 10 µM. AID 1529;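 active means binding response more than 3 SD above or below the average of its plate-row segment, actives on both sides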;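 further: Alexa488 bead fluorescence after subtracting the streptavidin-only scavenger bead signal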
ATG4B inhibitor = inhibitors of human ATG4B cysteine protease | Q9Y4P1 | 340,000 tested, 0.51% active | inhibition, % at 8.33 µM | ATG4B cleavage of LC3-PLA2, NBD-HPC fluorescence, 1 h; in the data active means inhibition above about 40%
Target sequence (Q9Y4P1 whole entry, looked up): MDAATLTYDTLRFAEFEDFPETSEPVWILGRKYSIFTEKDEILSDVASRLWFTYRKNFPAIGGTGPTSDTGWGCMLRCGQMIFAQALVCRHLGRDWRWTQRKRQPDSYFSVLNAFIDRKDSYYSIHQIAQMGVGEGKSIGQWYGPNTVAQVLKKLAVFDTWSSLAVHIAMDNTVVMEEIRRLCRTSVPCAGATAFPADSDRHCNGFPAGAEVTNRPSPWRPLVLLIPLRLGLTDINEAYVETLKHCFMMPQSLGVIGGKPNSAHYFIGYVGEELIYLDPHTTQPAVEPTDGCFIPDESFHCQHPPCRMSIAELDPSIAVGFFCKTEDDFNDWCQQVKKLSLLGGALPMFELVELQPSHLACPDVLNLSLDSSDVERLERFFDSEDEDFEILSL
PREPL inhibitor = inhibitors of human prolyl oligopeptidase-like enzyme PREPL | Q4J6C6 | recombinant PREPL, fluorescence polarization activity-based probe | inhibition, % at 5.96 µM | 320,000 tested, 0.68% active; in the data active means inhibition above about 43%;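 further: 0% = enzyme with DMSO and 100% = wells lacking enzyme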
MEKK2 mut-MEK5 = signal of MEK5 binding to mutant human MEKK2 PB1 domain. percent response, % at 10 µM. AID 1530. 290,000 tested, 0.35% active. bead flow cytometry, Alexa488-MEK5 binding to MEKK2 mutant; in the data active means percent response above about 24%, passing the limit was not always enough
MEKK2wt confirm = raises or lowers MEK5 binding to wildtype human MEKK2, retest. binding response (% of control), % at 10 µM. 5,900 tested, 2.4% active. bead flow cytometry, Alexa488-MEK5 binding to MEKK2 WT; actives lie on both sides. shares compounds with MEKK3 PB1 HTS; in the data active means binding response below about 16% or above about 210%; inactive means in between
MEKK2mut confirm = signal of MEK5 binding to mutant human MEKK2, retest. shares compounds with MEKK3 PB1 HTS. bead flow cytometry, Alexa488-MEK5 binding to MEKK2 mutant. percent response, % at 10 µM. 5,900 tested, 2% active; in the data active means percent response mostly above about 71%, no sharp cut-off; inactive means mostly below about 38%;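 further: higher means compound restores mutant binding toward wildtype level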
MEKK3 confirm = MEKK3-MEK5 PB1 inhibition, single concentration confirmation. shares compounds with MEKK3 PB1 HTS. bead flow cytometry, Alexa488-MEK5 binding to MEKK3; active compounds read low. binding response (% of control), % at 10 µM. 5,900 tested, 1.8% active. AID 1894;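 active means binding response below 72% of control, or above a set upper limit, though filed actives all read lower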;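 further: 100% = DMSO only wells and 0% = binding blocked by excess unlabeled MEK5; lower values mean stronger disruption of MEK5 binding to MEKK3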
Numbers without * were called inactive; nt = no result shown; [ ] = another dose, or the depositor's remark. An excerpt weighted towards active compounds, which were near 3.1% of everything screened.

SMILES	MEKK2wt PB1 HTS	UBC13 inh	MEKK3 PB1 HTS	ATG4B inhibitor	PREPL inhibitor	MEKK2 mut-MEK5	MEKK2wt confirm	MEKK2mut confirm	MEKK3 confirm
COc1cc(N2CCCC2)c(OC)cc1/C=C(/C#N)c1ccc(Br)cc1	106	-151	103	6	13	189*	101	3	96
CC1CCCC(=NNc2ccc3ccccc3n2)C1 (stereo not given)	nt	nt	nt	4	nt	nt	nt	nt	nt
COC(=O)c1ccc(NS(=O)(=O)c2cccc3cccnc23)cc1	97	2	105	0	11	-1	nt	nt	nt
CCN(CC(=O)Nc1ccc(NC(C)=O)cc1)C(=O)/C=C/c1cn(-c2ccccc2)nc1-c1cccs1	nt	9	nt	-8	6	nt	nt	nt	nt
COC(=O)c1c(C)oc(C)c1S(=O)(=O)NC(C)(C)C	97	-2	95	2	-1	0	nt	nt	nt
Cc1cccc(NS(=O)(=O)c2ccc(C)c(C(=O)NCC(c3cccs3)N(C)C)c2)c1 (stereo not given)	nt	-4	nt	-11	nt	nt	nt	nt	nt
COc1ccccc1CNC(=O)Cc1csc(NC(=O)Nc2ccccc2OC)n1	nt	1	nt	4	-17	nt	nt	nt	nt
C=CCc1ccc(OCCCOc2ccc(C)c(C)c2)c(OC)c1	91	-17	80*[inhibitor]	-2	-2	-10	99	-6	99
Cn1ncc2c(NNC(=O)c3ccccc3Cl)ncnc21	100	8	129*	0	-2	-1	100	2	104
Cc1ccc(-c2nnc(N3CCOCC3)c3ccccc23)cc1S(N)(=O)=O	nt	-6	nt	5	4	nt	nt	nt	nt
COc1ccccc1NC(=O)Cc1nn(C)c(=O)c2ccccc12	100	2	99	-15	-7	1	nt	nt	nt
COc1ccccc1N(CC(=O)N/N=C(\C)c1ccc(F)cc1)S(=O)(=O)c1ccccc1	nt	8	nt	-7	0	nt	nt	nt	nt
COc1ccc(CCNC(=O)Cn2cnc3ccccc3c2=O)cc1OC	105	-3	129*	34	3	0	105	-1	100
CC1CCCCN1C(=O)C(=O)c1cn(CC(=O)N2CCCC2)c2ccccc12 (stereo not given)	-3.0*[inhibitor]	-2	1.0*[inhibitor]	-2	8	-15	103	2	103
NC(=Nc1ccccc1)N(c1ccccc1)c1ccccc1	nt	nt	nt	0	nt	nt	nt	nt	nt
C/C(CC(=O)Nc1ccc(N(C)C)cc1)=N\NC(=O)c1ccc(C(C)(C)C)cc1	100	-11	101	6	-1	4	nt	nt	nt
CC(C)Oc1ccc(C(=O)Nc2ccc(N3CCN(C(=O)c4ccco4)CC3)cc2)cc1	106	4	104	-2	8	1	nt	nt	nt
CCC(CCC(=O)NNC(=O)Cc1ccc([N+](=O)[O-])cc1)C(=O)O (stereo not given)	99	0	100	-2	5	3	nt	nt	nt
O=C(CSc1nc2nc3c(cc2c(=O)n1-c1ccccc1)CCCC3)Nc1ccccc1	100	6	131*	27	8	-1	99	1	103
COc1cc(/C=C2\SC(=S)N(Nc3ncc(C(F)(F)F)cc3Cl)C2=O)ccc1O	62*[inhibitor]	-88	93	19	-101	-6	76	-12	98
CCc1cc2cc(C(=O)N3CCN(c4ccccc4)CC3)sc2s1	109	10	105	-4	4	5	nt	nt	nt
CCOC(=O)N1CCN(C(=O)CCc2ccc(S(=O)(=O)NC(C)(C)C)cc2)CC1	102	-7	102	6	nt	-1	nt	nt	nt
COCCN1C(=O)/C(=C/c2ccc(N3CCCC3)cc2C)SC1=S	20*[inhibitor]	-338	59	2	1	-36	24	-33	56*
COCCOC(=O)c1c(N)n(CCCN2CCOCC2)c2nc3ccccc3nc12	103	-8	103	1	-1	7	nt	nt	nt
CCOc1cc(N2CCOCC2)c(OCC)cc1NC(=O)CN1CCC(Cc2ccccc2)CC1	110	-4	149*	-1	13	0	107	8	106
SMILES	MEKK2wt PB1 HTS	UBC13 inh	MEKK3 PB1 HTS	ATG4B inhibitor	PREPL inhibitor	MEKK2 mut-MEK5	MEKK2wt confirm	MEKK2mut confirm	MEKK3 confirm
Cc1ccccc1-c1cc(C(=O)NCc2cccc(C(F)(F)F)c2)n(CC2CC(c3cccnc3)=NO2)n1 (stereo not given)	nt	-5	nt	8	-2	nt	nt	nt	nt
Cc1ccc(NC(=O)COc2ccccc2C(=O)Nc2ccccc2)cc1Cl	146*	-1	103	-4	7	68*	138	12	106
O=C(Cn1cnc2ccccc2c1=O)Nc1nnc(SCc2ccc(Cl)cc2)s1	32*[inhibitor]	10	35*[inhibitor]	0	-10	-12	107	7	107
COc1cc(C(=O)NCCC(=O)NCCN2CCCCCC2)cc(OC)c1OC	143*	21	111	2	8	24	133	16	104
O=C(CCNC(=O)c1ccc([N+](=O)[O-])cc1)NNC(=O)c1ccccc1F	nt	-17	nt	8	10	nt	nt	nt	nt
CCOC(=O)c1c(-c2ccc(OC)cc2)csc1/N=C/N(C)C	105	-4	136*	-5	9	0	99	-5	97
COc1ccc(NS(=O)(=O)CC23CCC(CC2=O)C3(C)C)cc1 (stereo not given)	101	3	96	-6	10	5	nt	nt	nt
CCc1ccc(OCC(=O)N/N=C(\C)c2ccc3c(c2)OCCO3)cc1	102	-7	131*	-7	13	0	104	-1	103
O=c1o[nH]c(-c2ccccc2)c1C1=NCCCCC1	96	-2	73*[inhibitor]	-7	-5	-3	101	-2	102
O=C(NN1C(=O)c2ccc(-c3ccc4c(c3)C(=O)N(NC(=O)c3cccnc3)C4=O)cc2C1=O)c1cccnc1	114	-9	135*	11	0	1	100	2	99
CCOCCCNc1nc2c(-c3ccccc3)nnn2c2ccccc12	85	32	80	-6	2	-7	nt	nt	nt

From PubChem BioAssay
